# According to PubChem BioAssay (NCATS):
# “And” between values parts separate entries of the source, which are not always exact repeats. Equal entries are not always repeated. Records with an inconclusive call do not appear. Where a call stands in place of a potency, no number is given. The source made the active and inactive calls. Unless noted, the call rests on the fitted dose curve; in most records, active means well fitted curve in the direction sought with a large enough effect; inconclusive means small, poorly fitted or top-dose-only effect, or another doubt; inactive means no such curve, though single readings can be large; an effect the other way counts as inactive or inconclusive.
# Tests used:
# [1] = target: Luciferin 4-monooxygenase (Photinus pyralis) (UniProt P08659); assay: Biochemical firefly luciferase enzyme assay for NPC (AID 624030);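 further: purified P. pyralis luciferase at 10 nM with luciferin and ATP substrate; series mostly up to about 59 µM; nearly all actives have a fitted effect of over 70% in size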
# In short: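 Purified P. pyralis luciferase at 10 nM in 50 mM Tris Acetate (final), luminescence read within 5 minutes of enzyme addition to compounds. Activity normalised to PTC124 versus DMSO; concentration-response curves classed by r2, magnitude and activity.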
# [2] = target: Peroxisome proliferator-activated receptor gamma (Homo sapiens) (UniProt P37231); assay: qHTS assay for small molecule agonists of peroxisome proliferator-activated receptor gamma signaling (AID 588536; active means well fitted curve in the direction sought with a large enough effect in the signal ratio, with a control signal flat, not every such curve was filed as active; the % refers to the signal ratio)
# In short: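 This is an agonist-mode beta-lactamase reporter assay in HEK293 PPAR-gamma-UAS-bla cells with 1% charcoal/dextran FBS. Compound titrations ran 16 h at 37 C before CCF4 detection. EC50 and efficacy are Hill fits scaled to 2 uM rosiglitazone (100%) and DMSO basal.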
# [3] = target: Peroxisome proliferator-activated receptor gamma (Homo sapiens) (UniProt P37231); assay: qHTS assay for small molecule antagonists of peroxisome proliferator-activated receptor gamma signaling (AID 588537; active means well fitted inhibition curve with a large enough effect in the signal ratio, with a control signal flat, not every such curve was filed as active; the % refers to the signal ratio;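 further: reporter cells co-stimulated with 50 nM rosiglitazone agonist during compound treatment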)
# In short: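 Fluorescence at 460 and 530 nm (405 nm excitation) reported beta-lactamase cleavage of CCF4 after 2 h room-temperature loading. HEK293 reporter cells in 1% charcoal/dextran-treated FBS had received compound and rosiglitazone for 16 h.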
# [4] = target: Vitamin D3 receptor (Homo sapiens) (UniProt P11473); assay: qHTS assay for small molecule antagonists of vitamin D receptor signaling (AID 588541; calls by dose curve;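 further: receptor activated by calcitriol during compound treatment; series mostly up to about 77 µM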)
# In short: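 VDR-UAS-bla HEK293T cells in 2% charcoal-stripped FBS were stimulated with 1-alpha,25-dihydroxyvitamin D3 (3 nM final) plus compound for 16 h at 37 C. The beta-lactamase CCF4 readout was normalized to 50 nM agonist and DMSO, and Hill fits gave IC50.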
# [5] = target: Vitamin D3 receptor (Homo sapiens) (UniProt P11473); assay: qHTS assay for small molecule agonists of vitamin D receptor signaling (AID 588543; calls by dose curve)
# In short: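 qHTS in agonist mode: compound titrations stimulate a VDR-driven β-lactamase reporter in HEK293T cells over 16 h at 37 °C. Response normalized to 50 nM 1α,25-dihydroxyvitamin D3 = 100%, DMSO = 0%; Hill fitting gives EC50 and maximal response.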
# [6] = qHTS assay for small molecule agonists of retinoid X receptor alpha signaling (AID 588544); details: HEK293T RXRa-UAS-bla, beta-lactamase reporter, 18 h; 530 nm emission
# [7] = target: Thyroid hormone receptor beta (Homo sapiens) (UniProt P10828); assay: qHTS assay for small molecule agonists of thyroid hormone receptor beta signaling (AID 588545; calls by dose curve)
# In short: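 Compounds were tested as agonists in TR-UAS-bla-GripTite HEK 293 cells. After 18 hrs at 37 C, CCF4 substrate was added and fluorescence read after 2 hrs at room temperature.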
# [8] = qHTS assay for small molecule antagonists of retinoid X receptor alpha signaling (AID 588546; active means well fitted inhibition curve with a large enough effect in the signal ratio, with a control signal flat, not every such curve was filed as active; the % refers to the signal ratio;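 further: cells stimulated with 9-cis-retinoic acid as agonist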); details: HEK293T RXRa-UAS-bla, beta-lactamase ratio, antagonist mode; measured here: W530 green channel, cytotoxicity proxy
# In short: (§1)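 Beta-lactamase reporter inhibition, read as CCF4 fluorescence ratio (ex 405, em 460/530 nm) after 2 h at RT. HEK293T UAS-bla cells, 2500/well, were stimulated with 9-cis-RA at 500 or 100 nM final alongside test compound for 18 h at 37 C.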
# [9] = target: Retinoic acid receptor RXR-alpha (Homo sapiens) (UniProt P19793); assay: as above; details: HEK293T RXRa-UAS-bla, beta-lactamase ratio, antagonist mode
# In short: as §1
# [10] = target: Thyroid hormone receptor beta (Homo sapiens) (UniProt P10828); assay: qHTS assay for small molecule antagonists of thyroid hormone receptor beta signaling (AID 588547; active means well fitted inhibition curve with a large enough effect in the signal ratio, with a control signal flat, not every such curve was filed as active; the % refers to the signal ratio;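 further: cells stimulated with 0.4 nM T3 agonist during compound exposure; series mostly up to about 77 µM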); details: TR-UAS-bla HEK293, beta-lactamase ratio, antagonist mode, 18 h
# In short: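 TR-UAS-bla GripTite HEK293 cells in 2% charcoal/dextran FBS medium; compounds 0.59 nM to 92 uM with T3 at 0.4nM final, 18 h at 37 C. Beta-lactamase read by CCF4 fluorescence (460/530 nm); Hill fits gave IC50 and efficacy.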
# [11] = S16 Schwann cell viability assay (CellTiter-Glo assay) (AID 624031); further: potency means the concentration at half of the fitted maximal effect; nearly all actives have a fitted effect of over 70% in size
# In short: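 CellTiter-Glo ATP luminescence counter-screen in untransfected S16 rat Schwann cells, 24h compound exposure at 37 degree Celsius after overnight seeding (500-750 cells/well); response scaled between cell-free wells and DMSO (0% activity), curves classed by r2 and magnitude.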
# [12] = target: Glutaminase kidney isoform, mitochondrial (Homo sapiens) (UniProt O94925); assay: qHTS for Inhibitors of Glutaminase (GLS): LOPAC Validation (AID 624146); further: nearly all actives have a fitted effect of over 60% in size; further: potency means the concentration at half of the fitted maximal effect
# In short: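 Assay buffer: 45 mM KH2PO4 pH 8.2, 0.02% Tween-20. hKGA acts on L-glutamine (1 mM solution added); product glutamate is reported by an oxidase/peroxidase Amplex Red coupling, with fluorescence taken at baseline and 30 min.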
# [13] = qHTS of Trypanosoma Brucei Inhibitors: LOPAC Validation (AID 624147)
# In short: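 T. brucei PYK with substrate was exposed to pin-transferred compounds across a concentration series, then started with 130 uM ADP (final). After 45 min at room temperature, Kinase-Glo Plus luminescence was read, normalized and curve-fitted.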
# [14] = target: Glucagon-like peptide 1 receptor (Homo sapiens) (UniProt P43220); assay: qHTS of GLP-1 Receptor Agonists: LOPAC Validation (AID 624148);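 further: higher luminescence signal means agonism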
# In short: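 HEK293 cells stably co-expressing GLP-1R and a cAMP-responsive luciferase reporter, plated 12 hours before compound, then incubated 4-6 hr at 37 deg C. Luminescence read 12 min after detection reagent.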
# [15] = HTS Assay for Allosteric Antagonists of the Human D2 Dopamine Receptor: Hit Validation in HTRF (AID 624455);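 further: stable D1 dopamine receptor cell line scored for blocking the D1 response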
# In short: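 Inhibition of the D1-mediated response was measured by HTRF. Cells used were a line stably expressing the D1 dopamine receptor.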
# [16] = S16 Schwann cell PMP22 intronic element firefly luciferase assay (AID 624032); further: nearly all actives have a fitted effect of over 30% in size; further: potency means the concentration at half of the fitted maximal effect
# In short: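 Rat S16 Schwann cells stably carrying firefly luciferase driven by a PMP22 intronic element, in 10% FBS, treated 24 h at 37 C. ONE-Glo luminescence normalized to PTC124 control and DMSO (0%); curves classed by r2, magnitude and activity.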
# [17] = S16 Schwann cell PMP22 intronic element beta-lactamase assay (AID 624044; calls by dose curve; further: nearly all actives have a fitted effect of over 15% in size; further: potency means the concentration at half of the fitted maximal effect)
# In short: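 Beta-lactamase reporter under a PMP22 intronic regulatory element in stable S16 rat Schwann cells; 24 h compound exposure. 460 nm blue signal normalized between DMSO (0%) and potassium clavulanate, with 535 nm FRET tracking viability; curves classed by r2 and response.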
# Sequence of Retinoic acid receptor RXR-alpha (Homo sapiens) (P19793 whole entry, looked up): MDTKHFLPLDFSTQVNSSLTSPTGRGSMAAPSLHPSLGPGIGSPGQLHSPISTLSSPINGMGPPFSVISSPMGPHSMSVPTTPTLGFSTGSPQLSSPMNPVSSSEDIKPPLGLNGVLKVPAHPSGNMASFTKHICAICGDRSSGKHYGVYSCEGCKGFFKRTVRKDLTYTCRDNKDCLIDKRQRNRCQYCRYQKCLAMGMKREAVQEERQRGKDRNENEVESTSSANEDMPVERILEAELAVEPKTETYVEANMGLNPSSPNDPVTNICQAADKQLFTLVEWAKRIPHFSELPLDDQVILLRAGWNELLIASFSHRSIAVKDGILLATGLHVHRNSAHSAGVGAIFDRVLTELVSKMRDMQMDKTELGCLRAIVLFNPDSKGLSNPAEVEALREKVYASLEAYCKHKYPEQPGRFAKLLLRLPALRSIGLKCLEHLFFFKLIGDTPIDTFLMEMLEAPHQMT
# Sequence of Vitamin D3 receptor (Homo sapiens) (P11473 whole entry, looked up): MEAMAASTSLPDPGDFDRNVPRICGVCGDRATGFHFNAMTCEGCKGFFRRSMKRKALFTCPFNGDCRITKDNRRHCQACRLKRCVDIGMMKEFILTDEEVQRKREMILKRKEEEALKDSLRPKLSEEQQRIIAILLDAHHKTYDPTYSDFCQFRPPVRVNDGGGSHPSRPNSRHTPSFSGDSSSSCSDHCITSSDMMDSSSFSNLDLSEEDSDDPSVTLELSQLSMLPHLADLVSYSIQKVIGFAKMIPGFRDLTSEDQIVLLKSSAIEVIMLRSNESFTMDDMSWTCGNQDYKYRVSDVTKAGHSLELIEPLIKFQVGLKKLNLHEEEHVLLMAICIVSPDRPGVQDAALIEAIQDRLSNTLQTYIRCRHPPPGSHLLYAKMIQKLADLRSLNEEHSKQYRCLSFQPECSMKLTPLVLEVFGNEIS
# Sequence of Glutaminase kidney isoform, mitochondrial (Homo sapiens) (O94925 whole entry, looked up, canonical isoform): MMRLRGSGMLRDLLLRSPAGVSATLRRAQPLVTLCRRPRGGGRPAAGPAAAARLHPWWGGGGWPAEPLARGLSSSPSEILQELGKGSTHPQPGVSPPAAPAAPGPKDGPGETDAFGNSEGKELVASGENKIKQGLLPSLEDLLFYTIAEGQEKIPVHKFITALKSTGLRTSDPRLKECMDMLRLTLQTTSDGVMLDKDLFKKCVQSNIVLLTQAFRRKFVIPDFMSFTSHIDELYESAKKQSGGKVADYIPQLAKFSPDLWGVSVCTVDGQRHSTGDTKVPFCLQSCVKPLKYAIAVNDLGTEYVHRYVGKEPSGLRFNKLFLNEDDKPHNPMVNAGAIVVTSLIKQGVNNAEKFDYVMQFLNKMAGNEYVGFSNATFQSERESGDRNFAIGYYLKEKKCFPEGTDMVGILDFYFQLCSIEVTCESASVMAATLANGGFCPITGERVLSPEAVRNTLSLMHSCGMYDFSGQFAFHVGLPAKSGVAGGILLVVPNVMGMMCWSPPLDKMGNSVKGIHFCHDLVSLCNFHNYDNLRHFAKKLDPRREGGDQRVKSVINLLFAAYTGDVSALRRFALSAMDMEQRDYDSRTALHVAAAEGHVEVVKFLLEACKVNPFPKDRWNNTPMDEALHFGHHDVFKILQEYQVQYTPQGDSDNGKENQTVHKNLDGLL
# Sequence of Thyroid hormone receptor beta (Homo sapiens) (P10828 whole entry, looked up): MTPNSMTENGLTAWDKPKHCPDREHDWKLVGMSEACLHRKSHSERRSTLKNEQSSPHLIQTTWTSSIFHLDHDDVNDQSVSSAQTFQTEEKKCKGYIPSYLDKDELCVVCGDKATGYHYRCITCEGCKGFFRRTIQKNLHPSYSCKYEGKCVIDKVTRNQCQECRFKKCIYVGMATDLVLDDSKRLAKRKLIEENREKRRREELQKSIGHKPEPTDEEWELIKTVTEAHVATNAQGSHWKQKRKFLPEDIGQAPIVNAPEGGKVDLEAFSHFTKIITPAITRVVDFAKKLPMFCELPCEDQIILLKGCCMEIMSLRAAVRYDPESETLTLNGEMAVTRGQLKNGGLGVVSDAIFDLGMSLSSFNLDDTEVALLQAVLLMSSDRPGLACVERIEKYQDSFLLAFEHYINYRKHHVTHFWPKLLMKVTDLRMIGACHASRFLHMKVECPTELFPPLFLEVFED
# Sequence of Glucagon-like peptide 1 receptor (Homo sapiens) (P43220 whole entry, looked up): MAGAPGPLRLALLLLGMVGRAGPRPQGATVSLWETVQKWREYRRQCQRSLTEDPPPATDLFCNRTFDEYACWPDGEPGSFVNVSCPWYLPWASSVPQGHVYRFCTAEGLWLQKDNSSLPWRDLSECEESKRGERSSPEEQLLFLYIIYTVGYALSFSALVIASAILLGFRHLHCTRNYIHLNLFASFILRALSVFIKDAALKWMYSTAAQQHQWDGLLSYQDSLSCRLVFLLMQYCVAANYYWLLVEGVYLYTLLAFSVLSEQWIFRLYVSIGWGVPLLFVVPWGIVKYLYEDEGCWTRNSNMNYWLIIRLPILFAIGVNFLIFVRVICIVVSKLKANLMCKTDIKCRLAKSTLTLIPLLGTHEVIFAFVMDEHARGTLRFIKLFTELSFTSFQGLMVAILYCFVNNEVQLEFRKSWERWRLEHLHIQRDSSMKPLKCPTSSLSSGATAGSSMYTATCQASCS
# Sequence of Peroxisome proliferator-activated receptor gamma (Homo sapiens) (P37231 whole entry, looked up): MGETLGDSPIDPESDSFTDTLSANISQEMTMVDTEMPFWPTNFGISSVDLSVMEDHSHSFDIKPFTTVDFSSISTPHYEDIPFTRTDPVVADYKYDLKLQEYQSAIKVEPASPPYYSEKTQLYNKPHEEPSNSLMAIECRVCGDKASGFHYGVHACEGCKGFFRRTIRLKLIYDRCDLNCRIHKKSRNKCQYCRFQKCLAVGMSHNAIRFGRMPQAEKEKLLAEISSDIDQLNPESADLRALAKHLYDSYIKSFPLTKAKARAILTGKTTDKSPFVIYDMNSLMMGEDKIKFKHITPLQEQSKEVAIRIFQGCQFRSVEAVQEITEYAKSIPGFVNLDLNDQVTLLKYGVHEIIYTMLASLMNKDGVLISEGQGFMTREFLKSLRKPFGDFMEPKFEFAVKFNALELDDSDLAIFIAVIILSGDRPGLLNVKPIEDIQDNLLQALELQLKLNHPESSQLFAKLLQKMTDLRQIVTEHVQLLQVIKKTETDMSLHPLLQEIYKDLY
# Sequence of Luciferin 4-monooxygenase (Photinus pyralis) (P08659 whole entry, looked up): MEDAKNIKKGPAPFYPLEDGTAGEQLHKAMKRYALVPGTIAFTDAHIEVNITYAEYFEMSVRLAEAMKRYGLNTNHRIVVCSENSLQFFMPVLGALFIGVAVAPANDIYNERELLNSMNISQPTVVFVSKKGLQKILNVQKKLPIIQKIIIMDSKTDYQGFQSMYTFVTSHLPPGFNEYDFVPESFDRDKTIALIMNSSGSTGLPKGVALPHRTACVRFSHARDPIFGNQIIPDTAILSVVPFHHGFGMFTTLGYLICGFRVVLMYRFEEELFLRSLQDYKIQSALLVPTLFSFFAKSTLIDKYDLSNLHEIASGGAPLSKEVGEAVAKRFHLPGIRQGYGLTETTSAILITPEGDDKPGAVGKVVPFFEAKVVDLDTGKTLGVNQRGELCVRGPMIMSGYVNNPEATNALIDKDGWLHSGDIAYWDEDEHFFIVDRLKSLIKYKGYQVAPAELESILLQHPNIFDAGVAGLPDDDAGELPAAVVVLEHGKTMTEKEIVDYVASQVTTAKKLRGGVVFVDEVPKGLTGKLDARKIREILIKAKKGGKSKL
structure (smiles),measurement,setting,value
O=C1[C@@H]2[C@H]3CC[C@H](C3)[C@@H]2C(=O)N1CCCCN1CCN(c2ncccn2)CC1,Potency,[1],inactive
OCCOCCN1CCN(C(c2ccccc2)c2ccc(Cl)cc2)CC1 (stereo unspecified),outcome,[2],inactive
same,outcome,[3],inactive
same,outcome,[4],inactive
same,outcome,[5],inactive
same,max response,[6],11.6%
same,outcome,[7],inactive
same,max response,[8],2.38%
same,max response,[9],-14.3% (inactive)
same,activity change % (negative = inhibition),[10],-10.5% (inactive)
same,Potency,[1],inactive
CC(COc1ccccc1)NN (stereo unspecified),Potency,[1],inactive
c1ccc2occc2c1,outcome,[2],inactive
same,outcome,[4],inactive
same,outcome,[5],inactive
same,max response,[6],-16.2%
same,outcome,[7],inactive
same,max response,[8],-13.5% and -7.35%
same,max response,[9],6.36% (inactive) and -5.03% (inactive)
same,Potency,[1],inactive
O=C(Nc1ccc(Cl)cc1)Nc1ccc(Cl)c(Cl)c1,outcome,[7],inactive
CC(=O)OCC(=O)[C@@]1(O)[C@H](OC(C)=O)C[C@H]2[C@@H]3CCC4=CC(=O)C=C[C@]4(C)[C@@]3(F)[C@@H](O)C[C@@]21C,Potency,[1],inactive
CCCCCCCCCCCCCCCC[n+]1ccccc1,outcome,[2],inactive
same,outcome,[5],inactive
same,max response,[6],3.2%
same,max response,[8],11.3%
same,max response,[9],-34.1% (inactive)
same,Potency,[1],inactive
same,Potency,[11],36.1 µM (active)
CCCCCC1Nc2cc(C(F)(F)F)c(S(N)(=O)=O)cc2S(=O)(=O)N1 (stereo unspecified),Potency,[1],inactive
CC(C)C(C)(C)C(C)(C)C(C)(C)S,outcome,[2],inactive
same,outcome,[3],inactive
same,outcome,[4],inactive
same,outcome,[5],inactive
same,max response,[6],-6.07% and -23.3%
same,max response,[8],-12% and -14.7%
same,max response,[9],11.7% (inactive) and -0.658% (inactive)
same,activity change % (negative = inhibition),[10],1.2% (inactive) and -6.79% (inactive)
same,Potency,[1],inactive
O=C(Oc1ccccc1)c1ccccc1O,outcome,[2],inactive
same,outcome,[3],inactive
same,outcome,[7],inactive
same,max response,[8],8.83% and -6.1%
same,max response,[9],0.088% (inactive) and -1.29% (inactive)
same,activity change % (negative = inhibition),[10],-5.55% (inactive) and -2.84% (inactive)
same,Potency,[1],inactive
CC(C)(C)c1ccc(O)c(O)c1,outcome,[2],inactive
same,outcome,[3],inactive
same,outcome,[4],inactive
same,outcome,[5],inactive
same,outcome,[7],inactive
same,max response,[8],3.05% and -10.4%
same,max response,[9],-35.8% (inactive) and -24.1% (inactive)
same,activity change % (negative = inhibition),[10],-12.4% (inactive) and -14.4% (inactive)
C1=CC2C3C=CC(C3)C2C1 (stereo unspecified),outcome,[2],inactive
same,outcome,[4],inactive
same,outcome,[5],inactive
same,max response,[6],15.9%
same,outcome,[7],inactive
same,activity change % (negative = inhibition),[10],2.01% (inactive)
same,Potency,[1],inactive
O=C1NC(=O)/C(=C/c2ccc3c(c2)OC(F)(F)O3)S1,Potency,[12],inactive
same,outcome,[13],inactive
same,outcome,[14],inactive
same,outcome,[15],inactive
CN1CCCN(C(c2ccccc2)c2ccc(Cl)cc2)CC1 (stereo unspecified),Potency,[1],inactive
same,Potency,[11],32.2 µM (active)
same,Potency,[16],28.7 µM (active)
same,Potency,[17],inactive
O=[N+]([O-])c1ccc(O)c2ncccc12,Potency,[1],inactive
same,Potency,[16],inactive
O=C(O)CNC(=O)CNC(=O)CNC(=O)CSC(=O)c1ccccc1,Potency,[1],inactive
CCCCCCCCCCCCCC[N+](C)(C)C,Potency,[17],25.1 µM (active)
Cc1ccc(/C=N/n2c(-c3ccccc3)csc2=S)cc1,Potency,[1],inactive
CC(NCCC(c1ccccc1)c1ccccc1)c1ccccc1 (stereo unspecified),Potency,[1],inactive
same,Potency,[11],25.6 µM (active)
same,Potency,[17],inactive
Nc1ncnc2n[nH]c(Nc3ccc(F)cc3)c12,Potency,[12],10 µM (active)
same,outcome,[13],inactive
same,outcome,[14],inactive
same,outcome,[15],inactive
C[N+](C)(C)CCO,Potency,[1],inactive
same,Potency,[12],inactive
same,outcome,[13],inactive
same,outcome,[14],inactive
same,outcome,[15],inactive
